Source: ChEMBL document CHEMBL1157539, “Thousands of chemical starting points for antimalarial lead identification” (Nature, 2010)

System: HepG2
Assay: GSK_TCMDC: Percent inhibition of human HepG2 cell line. Test compounds present at 10uM.
Type: functional

Row | SMILES | Inhibition [%]
1 | O=C(O)C(F)(F)F.c1cc(CN2CCN(CCN3CCOCC3)CC2)cc(-c2cccc(-c3nc4ccccc4[nH]3)c2)c1 | 29
2 | COc1ccc(-c2cccc(NC(=O)c3ccc(Cl)cc3)c2)cc1CN1CCC(O)CC1.O=C(O)C(F)(F)F | 51
3 | CCOC(=O)C1=C(C)NC2=C(C(=O)CC(C)(C)C2)C1c1ccc(Cl)cc1 (configuration not stated) | 4
4 | OC(CNCc1ccccc1)c1cc(OCc2ccccc2)cc(OCc2ccccc2)c1 (configuration not stated) | 0
5 | O=C(C=Cc1ccc(-c2nc3ccccc3[nH]2)cc1)NC1CCN(Cc2ccccc2)CC1 | 15
6 | Cc1ccnc2nc(C(=O)Nc3cc(C(F)(F)F)ccc3N3CCCCC3)nn12 | 7
7 | COc1ccc(NC(=O)[C@H](Cc2ccccc2)Nc2cc(C)nc(NCCc3cccs3)n2)cc1.O=C(O)C(F)(F)F | 12
8 | O=C(NCCCCN1CCC(c2ccc3c(c2O)CCCC3)CC1)c1ccc(-c2ccc(Cl)cc2)cc1 | 97
9 | Cc1nn(C)c(C)c1CN(Cc1nc(-c2cccc(Oc3ccccc3)c2)oc1C)C1CC1 | 7
10 | NCC1CCCN1Cc1ccc(-c2ccc(-c3nc4ccccc4[nH]3)s2)cc1.O=C(O)C(F)(F)F (configuration not stated) | 17
11 | O=C(CN1CCC2(CCC1=O)CC(=O)c1ccccc1O2)NCCN1CCOCC1 (configuration not stated) | 6
12 | O=C1Nc2cccc3c2C1(CCCCN1CCC(c2c[nH]c4cc(C(F)(F)F)ccc24)CC1)CCC3 (configuration not stated) | 99
